The nature of assay [1]: ATG_E_Box_CIS: Attagene CIS-FACTORIAL HepG2 Assay for human Enhancer Box (E-box) (AID 2282936). The following applies: HepG2 E-box cis-reporter transcription, actives raise or lower the signal. In a few lines: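 Cells: HepG2 (human liver), transient MRTU transfection. Exposure 24 h. RNA → oligo(dT) RT → PCR → 6-FAM label → HpaI → CE. Activity fitted both directions relative to DMSO.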

Assay [2] is described as follows: ATG_M_61_CIS: Attagene CIS-FACTORIAL HepG2 Assay for M61 Transcription Factor (Internal Marker) (AID 2282937). The following applies: HepG2 Attagene CIS-FACTORIAL M61 internal marker reporter; actives raise or lower the signal. In short, it runs like this:
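Human liver HepG2, transient MRTU transfection (cis promoter elements), 24 h compound. Total RNA → oligo(dT) RT → PCR → FAM label → HpaI → CE. Internal background marker; bidirectional fitting, DMSO = baseline.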

Assay [3] in a line: ATG_EGR_CIS: Attagene CIS-FACTORIAL HepG2 Assay for human Early Growth Response 1 (EGR1) (AID 2282938). The following applies: HepG2 Attagene CIS-FACTORIAL EGR reporter mRNA; actives raise or lower the signal. In short, it runs like this:
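Transient transfection of human HepG2 with multiple cis-regulated reporter units, chemical exposure 24 h, total RNA isolated. Reverse transcription, PCR, fluorescent labelling and capillary electrophoresis quantify reporter transcripts; activity fitted bidirectionally against DMSO.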

A short description of assay [4]: ATG_M_19_CIS: Attagene CIS-FACTORIAL HepG2 Assay for M19 Transcription Factor (Internal Marker) (AID 2282939). The following applies: HepG2 Attagene CIS-FACTORIAL M19 internal marker reporter; actives raise or lower the signal. In short, it runs like this:
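Following a 24 h exposure, RNA from transfected HepG2 cells was reverse-transcribed, PCR-amplified with reporter-specific primers, end-labelled with 6-FAM and HpaI-digested before capillary separation. Values represent gain or loss versus DMSO.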

Assay [5] can be described thus: ATG_Ets_CIS: Attagene CIS-FACTORIAL HepG2 Assay for human Erythroblast Transformation Specific (ETS) (AID 2282941). The following applies: HepG2 ETS cis-reporter transcription, actives raise or lower the signal. In a few lines: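 HepG2 cells transfected with multiple cis-regulated reporter units measuring endogenous ETS-driven transcription, 24 h after dosing. Reporter mRNA quantified by RT-PCR with capillary electrophoresis; bidirectional fit relative to DMSO.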

Assay [6] has as its target Hepatocyte nuclear factor 3-beta (Homo sapiens) (UniProt Q9Y261). Description: ATG_FoxA2_CIS: Attagene CIS-FACTORIAL HepG2 Assay for human Forkhead box A2 (FOXA2) (AID 2282942). The following applies: HepG2 cis-reporter transcription factor activity, 24 h; actives raise or lower the signal. In a few lines: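 Transient MRTU transfection of HepG2 liver cells; 24 h treatment; total RNA → oligo(dT) RT → PCR → FAM primer extension → HpaI cut → CE. Bidirectional fit vs DMSO.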

Assay [7] in a line: ATG_FoxO_CIS: Attagene CIS-FACTORIAL HepG2 Assay for human Forkhead box O (FoxO) (AID 2282943). The following applies: HepG2 Attagene cis-reporter, FoxO element, mRNA; actives raise or lower the signal. In a few lines: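 HepG2, transient MRTU transfection (cis element, endogenous TFs). Dose 24 h. TriZol RNA → oligo(dT) RT → PCR → 6-FAM primer extension → HpaI cut → CE. Gain/loss vs DMSO.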

A short description of assay [8]: ATG_GATA_CIS: Attagene CIS-FACTORIAL HepG2 Assay for human GATA Binding Protein (AID 2282944). The following applies: HepG2 GATA cis-element reporter, Attagene multiplex mRNA; actives raise or lower the signal. In a few lines:
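DMSO serves as negative control and baseline for bidirectional fitting of reporter mRNA changes. HepG2 cells bearing transiently transfected cis-promoter reporters were exposed 24 h; transcripts detected via RT-PCR and capillary electrophoresis.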

Assay [9] is described as follows: ATG_GLI_CIS: Attagene CIS-FACTORIAL HepG2 Assay for human Zinc Finger Protein GLI1 (AID 2282945). The following applies: HepG2, Attagene cis-factorial reporter mRNA, GLI element; actives raise or lower the signal. In a few lines: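 Bidirectional curve fits relative to DMSO, using reporter mRNA levels from RT-PCR plus capillary electrophoresis. Cells were HepG2 transiently carrying cis-regulated reporter constructs, harvested 24 h after dosing.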

Assay [10] has as its target Bile acid receptor (Homo sapiens) (UniProt Q96RI1). In words: ATG_IR1_CIS: Attagene CIS-FACTORIAL HepG2 Assay for human Nuclear Receptor Subfamily 1 Group H Member 4 (NR1H4), IR1 submotif (AID 2282946). The following applies: IR1 reporter transcription, actives raise or lower the signal. In a few lines: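 Cells (human HepG2) carry transiently transfected cis-promoter reporter transcription units. Compounds are incubated 24 h, total RNA is reverse-transcribed and amplified, and labelled fragments are resolved by capillary electrophoresis. Curves use DMSO as baseline.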

Assay [11] can be described thus: ATG_GRE_CIS: Attagene CIS-FACTORIAL HepG2 Assay for human Glucocorticoid Response Elements (GRE) (AID 2282947). The following applies: HepG2 GRE cis-reporter, Attagene multiplex mRNA; actives raise or lower the signal. In short, it runs like this: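 Transient MRTU transfection of human HepG2 liver cells; cis-regulated reporters report endogenous factors. 24 h dosing → RNA isolation → RT-PCR → 6-FAM primer extension → HpaI cut → CE fragment analysis. Bidirectional fit, DMSO negative control.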

Assay [12] in a line: ATG_ISRE_CIS: Attagene CIS-FACTORIAL HepG2 Assay for human Interferon Regulatory Factor 1 (IRF1) binding to an Interferon-Stimulated Response Element (ISRE) (AID 2282948). The following applies: HepG2 ISRE cis-reporter (Attagene), mRNA transcription readout; actives raise or lower the signal. In a few lines: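 Transiently transfected HepG2 cells carrying cis-element reporter units, dosed 24 hours. Reporter mRNA quantified by RT-PCR, fluorescent primer extension, HpaI digestion and capillary electrophoresis. Bidirectional fitting relative to DMSO.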

Assay [13] in a line: ATG_M_32_CIS: Attagene CIS-FACTORIAL HepG2 Assay for M32 Transcription Factor (Internal Marker) (AID 2282949).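 Note: background control marker of the multiplexed CIS panel rather than a real target.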 The following applies: HepG2 Attagene cis-factorial M32 reporter, mRNA; actives raise or lower the signal. In short, it runs like this: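 HepG2 cells transiently transfected with multiplexed cis-regulated reporter units, dosed 24 h. Reporter mRNA quantified by RT-PCR, 6-FAM labelling, HpaI digestion and capillary electrophoresis; bidirectional fit vs DMSO.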

Assay [14] in a line: ATG_M_06_CIS: Attagene CIS-FACTORIAL HepG2 Assay for M06 Transcription Factor (Internal Marker) (AID 2282950). The following applies: HepG2 Attagene CIS-FACTORIAL M06 internal marker reporter; actives raise or lower the signal. In short, it runs like this:
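Fluorescence-labelled RT-PCR products from cis-promoter reporter units, cut with HpaI and resolved by capillary electrophoresis, give the signal. Cells are human HepG2, dosed for 24 h. Serves as background control, fitted relative to DMSO.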

The target in assay [15] is Hypoxia-inducible factor 1-alpha (Homo sapiens) (UniProt Q16665). In words: ATG_HIF1a_CIS: Attagene CIS-FACTORIAL HepG2 Assay for human Hypoxia Inducible Factor 1 (HIF1A) (AID 2282951). The following applies: HepG2 Attagene cis-factorial HIF1a reporter transcription; actives raise or lower the signal. In a few lines:
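Transient MRTU transfection of human HepG2 liver cells, 24 h compound treatment, then total RNA isolation, oligo(dT) reverse transcription, PCR amplification, fluorescent labelling and capillary electrophoresis of reporter fragments. Gain or loss relative to DMSO.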

In assay [16] the target is Hepatocyte nuclear factor 6 (Homo sapiens) (UniProt Q9UBC0). In words: ATG_HNF6_CIS: Attagene CIS-FACTORIAL HepG2 Assay for human Hepatocyte Nuclear Factor 6 (HNF6) (AID 2282952). The following applies: HepG2 Attagene cis-factorial HNF6 reporter transcription; actives raise or lower the signal. In a few lines:
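HepG2 cells transiently transfected with cis-element-driven multiplexed reporter units measuring endogenous transcription factor activity. After 24 h exposure, reporter mRNA quantified by RT-PCR, FAM-labelled fragments and capillary electrophoresis; bidirectional fitting versus DMSO.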

The target of assay [17] is Heat shock factor protein 1 (Homo sapiens) (UniProt Q00613). Description: ATG_HSE_CIS: Attagene CIS-FACTORIAL HepG2 Assay for human Heat Shock Transcription Factor 1 (HSE) (AID 2282953). The following applies: HepG2 HSE cis-reporter, Attagene RNA transcription; actives raise or lower the signal. In a few lines: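 After a 24 h incubation with test chemical, transfected HepG2 cells were harvested for RNA; reporter transcripts were measured by RT-PCR and capillary electrophoresis. Values reflect gain or loss of signal relative to DMSO.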
Chain of Heat shock factor protein 1 (Homo sapiens) (Q00613 whole entry, looked up): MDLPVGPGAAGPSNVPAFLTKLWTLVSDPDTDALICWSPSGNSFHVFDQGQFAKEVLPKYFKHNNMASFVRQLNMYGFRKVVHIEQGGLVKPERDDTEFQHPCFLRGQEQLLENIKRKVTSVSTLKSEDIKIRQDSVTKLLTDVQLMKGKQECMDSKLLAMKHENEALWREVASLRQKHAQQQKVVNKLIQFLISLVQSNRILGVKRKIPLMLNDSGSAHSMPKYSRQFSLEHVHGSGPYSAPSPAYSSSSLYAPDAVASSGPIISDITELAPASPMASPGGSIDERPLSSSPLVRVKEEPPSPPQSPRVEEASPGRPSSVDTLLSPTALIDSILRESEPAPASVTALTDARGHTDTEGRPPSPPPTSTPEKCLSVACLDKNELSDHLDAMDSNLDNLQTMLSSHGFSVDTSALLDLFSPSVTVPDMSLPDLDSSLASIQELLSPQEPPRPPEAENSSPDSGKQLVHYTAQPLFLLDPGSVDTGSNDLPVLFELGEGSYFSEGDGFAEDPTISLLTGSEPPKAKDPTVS

Assay [18] can be described thus: ATG_MRE_CIS: Attagene CIS-FACTORIAL HepG2 Assay for human Metal Responsive Element (MRE) (AID 2282954). The following applies: HepG2 MRE cis-reporter transcription, Attagene multiplex; actives raise or lower the signal. In short, it runs like this:
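Transient MRTU transfection of HepG2 (FuGene 6); 24 h dosing; total RNA → oligo(dT) RT, PCR, 6-FAM primer extension, HpaI cut, CE. Bidirectional fit vs DMSO.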

Assay [19] can be described thus: ATG_PBREM_CIS: Attagene CIS-FACTORIAL HepG2 Assay for human Phenobarbital-responsive Enhancer Module (PBREM) (AID 2282955). The following applies: HepG2 PBREM cis-reporter, Attagene multiplexed transcription; actives raise or lower the signal. In a few lines:
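Endogenous transcription factors in human liver HepG2 cells drive a PBREM cis-element reporter, whose transcript level after 24 h treatment is quantified by RT-PCR with capillary electrophoresis; activity fitted in both directions against DMSO.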

The target in assay [20] is Paired box protein Pax-6 (Homo sapiens) (UniProt P26367). Description: ATG_Pax6_CIS: Attagene CIS-FACTORIAL HepG2 Assay for human Paired Box 6 (PAX6) (AID 2282956). The following applies: HepG2 CIS-FACTORIAL PAX6 reporter transcription, RNA readout; actives raise or lower the signal. In short, it runs like this: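 HepG2 cells transiently transfected with cis-promoter-driven multiplexed reporter units sensing endogenous transcription factor activity; 24 h chemical exposure. Reporter mRNA quantified by RT-PCR, 6-FAM labelling, HpaI digestion and capillary electrophoresis; bidirectional fit versus DMSO baseline.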
Chain of Paired box protein Pax-6 (Homo sapiens) (P26367 whole entry, looked up): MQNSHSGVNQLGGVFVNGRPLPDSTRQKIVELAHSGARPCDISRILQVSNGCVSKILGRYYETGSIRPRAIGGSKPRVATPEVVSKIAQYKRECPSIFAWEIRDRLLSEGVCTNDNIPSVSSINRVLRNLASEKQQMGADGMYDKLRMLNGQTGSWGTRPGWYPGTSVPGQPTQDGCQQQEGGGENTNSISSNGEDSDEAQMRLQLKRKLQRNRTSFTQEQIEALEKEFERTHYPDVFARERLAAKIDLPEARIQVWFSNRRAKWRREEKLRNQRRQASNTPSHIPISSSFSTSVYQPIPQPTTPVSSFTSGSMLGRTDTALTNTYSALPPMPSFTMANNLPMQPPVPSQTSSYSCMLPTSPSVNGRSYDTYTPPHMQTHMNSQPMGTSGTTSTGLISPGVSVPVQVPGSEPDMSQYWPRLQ

Experimental findings from PubChem BioAssay (EPA / NIEHS) are described below.

Each structure is given as a SMILES string. More than one record can exist for a structure, and the calls need not agree. The source made the active and inactive calls. Rule for the calls: active = hit-call score of the fitted dose curve at least 0.9, where 1 is the maximum; inactive = score below 0.9.

Chain of Bile acid receptor (Homo sapiens) (Q96RI1 whole entry, looked up, the tested form may be a part): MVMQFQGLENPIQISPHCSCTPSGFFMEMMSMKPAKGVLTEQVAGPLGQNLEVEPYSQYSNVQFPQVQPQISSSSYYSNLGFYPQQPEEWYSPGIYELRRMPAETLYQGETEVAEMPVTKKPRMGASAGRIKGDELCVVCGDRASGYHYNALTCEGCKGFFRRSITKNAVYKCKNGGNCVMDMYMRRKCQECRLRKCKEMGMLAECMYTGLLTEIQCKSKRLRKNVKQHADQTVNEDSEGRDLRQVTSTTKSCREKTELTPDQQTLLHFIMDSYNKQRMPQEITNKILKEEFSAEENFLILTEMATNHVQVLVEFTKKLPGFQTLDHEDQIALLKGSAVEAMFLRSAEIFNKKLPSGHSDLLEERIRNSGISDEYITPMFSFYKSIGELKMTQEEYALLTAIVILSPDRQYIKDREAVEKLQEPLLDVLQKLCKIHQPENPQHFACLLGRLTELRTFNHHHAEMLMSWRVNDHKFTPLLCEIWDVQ
Chain of Hepatocyte nuclear factor 6 (Homo sapiens) (Q9UBC0 whole entry, looked up, the tested form may be a part): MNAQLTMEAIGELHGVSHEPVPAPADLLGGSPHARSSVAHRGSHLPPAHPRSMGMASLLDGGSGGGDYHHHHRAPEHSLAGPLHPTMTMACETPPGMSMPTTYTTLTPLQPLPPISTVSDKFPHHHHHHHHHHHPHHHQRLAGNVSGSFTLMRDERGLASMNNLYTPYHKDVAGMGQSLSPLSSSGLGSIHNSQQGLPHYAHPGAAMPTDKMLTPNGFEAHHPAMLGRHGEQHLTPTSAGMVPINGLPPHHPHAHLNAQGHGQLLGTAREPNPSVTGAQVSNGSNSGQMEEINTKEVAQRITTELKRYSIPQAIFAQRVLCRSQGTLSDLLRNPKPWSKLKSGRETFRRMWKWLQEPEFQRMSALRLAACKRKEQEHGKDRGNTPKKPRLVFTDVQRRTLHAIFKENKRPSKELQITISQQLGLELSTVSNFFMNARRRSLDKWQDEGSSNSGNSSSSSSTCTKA
Chain of Hypoxia-inducible factor 1-alpha (Homo sapiens) (Q16665 whole entry, looked up, the tested form may be a part): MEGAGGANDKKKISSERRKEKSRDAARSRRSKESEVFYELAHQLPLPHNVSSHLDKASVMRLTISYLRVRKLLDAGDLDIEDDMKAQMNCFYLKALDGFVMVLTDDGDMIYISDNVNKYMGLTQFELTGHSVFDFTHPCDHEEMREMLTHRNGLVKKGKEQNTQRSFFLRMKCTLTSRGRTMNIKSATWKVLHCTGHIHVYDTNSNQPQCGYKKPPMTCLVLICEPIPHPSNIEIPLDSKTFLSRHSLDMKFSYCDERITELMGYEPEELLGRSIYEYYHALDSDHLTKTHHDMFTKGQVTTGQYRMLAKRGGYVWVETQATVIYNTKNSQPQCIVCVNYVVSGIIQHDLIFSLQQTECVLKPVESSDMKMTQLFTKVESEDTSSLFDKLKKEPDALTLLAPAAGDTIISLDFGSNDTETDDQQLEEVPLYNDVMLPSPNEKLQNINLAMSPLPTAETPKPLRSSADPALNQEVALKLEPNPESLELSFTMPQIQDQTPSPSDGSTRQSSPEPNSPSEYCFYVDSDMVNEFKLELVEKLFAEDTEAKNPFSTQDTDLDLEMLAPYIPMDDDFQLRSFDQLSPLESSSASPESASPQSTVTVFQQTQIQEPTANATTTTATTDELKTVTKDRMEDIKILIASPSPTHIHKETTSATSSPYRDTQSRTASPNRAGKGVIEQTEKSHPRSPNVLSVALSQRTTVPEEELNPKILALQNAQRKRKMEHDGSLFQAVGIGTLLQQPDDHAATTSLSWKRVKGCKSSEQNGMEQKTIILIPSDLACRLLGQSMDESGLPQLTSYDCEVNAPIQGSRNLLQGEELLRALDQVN
Chain of Hepatocyte nuclear factor 3-beta (Homo sapiens) (Q9Y261 whole entry, looked up): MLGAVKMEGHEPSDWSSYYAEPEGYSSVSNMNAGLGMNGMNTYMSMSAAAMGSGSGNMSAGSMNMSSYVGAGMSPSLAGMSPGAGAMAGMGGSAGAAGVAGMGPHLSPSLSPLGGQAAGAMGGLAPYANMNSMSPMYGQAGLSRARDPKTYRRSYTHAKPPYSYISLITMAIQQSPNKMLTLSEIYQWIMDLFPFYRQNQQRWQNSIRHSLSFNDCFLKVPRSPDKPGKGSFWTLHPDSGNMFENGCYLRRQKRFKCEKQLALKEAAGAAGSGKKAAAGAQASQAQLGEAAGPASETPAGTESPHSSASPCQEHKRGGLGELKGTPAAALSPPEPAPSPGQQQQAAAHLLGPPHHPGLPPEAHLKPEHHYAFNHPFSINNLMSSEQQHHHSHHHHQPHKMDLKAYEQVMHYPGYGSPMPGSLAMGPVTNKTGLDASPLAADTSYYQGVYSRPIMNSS

As to `COC(=O)c1cccc(C)c1S(=O)(=O)NC(=O)Nc1nc(OCC(F)(F)F)nc(N(C)C)n1`, the outcome in assay [1], in assay [2], in assay [3], in assay [4], in assay [5] and in assay [6] was inactive. Further, the result in assay [7], in assay [8], in assay [9], in [10], in assay [11] and in assay [12] was inactive. The result in assay [13], in [14], in [15], in assay [16], in assay [17] and in assay [18] was inactive. The result in assay [19] and in assay [20] was inactive.

Consider `c1ccc2[nH]c(-c3cscn3)nc2c1`, for which the result in assay [1], in [2], in assay [3], in [4], in [5] and in assay [6] was inactive. Also, the compound was called inactive in [7], in assay [8], in assay [9], in assay [10], in assay [11] and in [12]. The result in assay [13], in [14], in [15], in assay [16], in [18] and in assay [19] was inactive. In addition, the compound was classed as inactive in [20].

Consider `C[C@]12CC[C@@H]3c4ccc(O)cc4C[C@@H](CCCCCCCCCS(=O)CCCC(F)(F)C(F)(F)F)[C@H]3[C@@H]1CC[C@@H]2O` (stereo partly specified), for which the result in assay [1], in assay [2], in [3], in [4], in assay [5] and in [6] was inactive. Further, the call in assay [7], in assay [8], in [9], in assay [10], in assay [11] and in assay [12] was inactive. Further, the outcome in [13], in [14], in assay [15], in assay [16], in assay [17] and in [18] was inactive. Further, in assay [20], the call was inactive. In addition, the half-maximal activity concentration (AC50) in assay [18] is 1.39 µM (active).

Regarding `CCCN(CCC)c1c([N+](=O)[O-])cc(C(F)(F)F)c(N)c1[N+](=O)[O-]`, the outcome in [1], in [2], in assay [3], in [4], in assay [5] and in [6] was inactive. Also, the result in [8], in assay [9], in assay [10], in assay [11], in assay [12] and in [13] was inactive. Also, in [14], the call was inactive. In addition, the AC50 in assay [7] was 50 µM (active); in assay [15], 13 µM (active); in assay [16] it was 50 µM (active); in assay [18] it was 32.5 µM (active).

On to `COC(=O)c1ccc(CNS(C)(=O)=O)cc1S(=O)(=O)NC(=O)Nc1nc(OC)cc(OC)n1`, for which the result in assay [1], in assay [2], in [3], in [4], in assay [5] and in assay [6] was inactive. Also, the outcome in assay [7], in [8], in assay [9], in [10], in [11] and in [12] was inactive. The result in assay [13], in assay [14], in [15], in [16], in assay [17] and in assay [18] was inactive. For the same compound, the result in [19] and in assay [20] was inactive.

With `O=C(c1ccccc1)C1CCCCC1`, the result in [1], in assay [2], in [3], in assay [4], in assay [5] and in assay [6] was inactive. Moreover, the outcome in assay [7], in assay [8], in assay [9], in [10], in assay [11] and in [12] was inactive. Also, the outcome in assay [13], in assay [14], in assay [15], in [16], in [17] and in [18] was inactive. Moreover, in assay [19], the outcome was inactive. Moreover, the concentration at half-maximal activity (AC50) in assay [19] was 53.2 µM (active).
